Results from PubChem BioAssay.
Several values for one entry are separate records, joined by “and”; a condition that tells them apart may be missing. Equal entries are not always repeated. Activity calls are given as the source filed them.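 Rule for the calls, unless noted: active = inhibition at or above 50% relative to wild type and mutant plate controls; inactive = inhibition below 50%.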

What was measured:
[1] = inhibitors of TNFa-induced NFkB p65 translocation, primary screen, imaging, HUVEC, MLSMR starter and 10KST1 sets (AID 438;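 active = inhibition above 20% together with a positive visual image hit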;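 note: compound added about 3h40 before a 20 min TNFalpha stimulation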;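 for inhibition: signal is the nuclear over cytoplasmic p65 intensity ratio per well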); details: HUVEC TNFa-induced p65 nuclear translocation; cell count: measured here: nuclei count (cytotoxicity indicator), at 2.08 µM; inhibition: at 2 µM, stronger effect = higher value, 0% TNFa-plus-vehicle, 100% no-TNFa wells
[2] = reduction of polyQ htt aggregates in cells – imaging, exon1htt(103Q)mCFP cells, high-content imaging, primary screen (AID 483;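 active = visual image review flags a hit and inhibition of aggregation exceeds 20%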;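 note: compound exposure lasted 3 days before fixation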;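 for nuclei count: percent of the per-plate median nuclei count of sample wells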); details: exon1htt(103Q)mCFP cell line, aggregate imaging, at 2 µM; inhibition of aggregation: stronger effect = higher value; nuclei count: measured here: cell count, toxicity
[3] = endothelial E-selectin expression blockers – imaging, HUVEC, immunofluorescence, MLSMR starter and 10KST1 sets, primary screen (AID 487;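 active = visually confirmed hit in the image check and inhibition above 20%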;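 for inhibition: signal is fraction of cell area covered by stained E-selectin grains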;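 for nuclei count: 100% = median nuclei count of all wells on the same plate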); details: HUVEC TNFalpha-induced E-selectin immunofluorescence imaging, at 2 µM; inhibition: stronger effect = higher value; nuclei count: measured here: cell number, toxicity
[4] = Primary imaging screen for DUSP6 inhibitors that restore phospho-Erk in transfected HeLa cells, chemical complementation (AID 609;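 active = compounds giving at least 50% inhibition in the cell-based MKP-3 phosphatase rescue imaging test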;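 for inhibition: phospho-Erk level distribution per well compared with pooled transfected vehicle control wells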); details: HeLa MKP-3 transfected, phospho-Erk imaging KS statistic, at 10 µM, cells stimulated with TPA for 15 min
[5] = molecular target: Dual specificity protein phosphatase 6 (Homo sapiens) (UniProt Q16828); assay: as above; details: HeLa MKP-3 transfected, phospho-Erk imaging KS statistic; at 10 µM; stronger effect = higher value; cells stimulated with TPA for 15 min
[6] = molecular target: Voltage-gated potassium channel subunit beta-2 (Rattus norvegicus) (UniProt P62483); assay: inhibitors of rat Kvbeta2 reductase activity – biochemical, NADPH fluorescence, primary screen (AID 622;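 active = fluorescence slope higher than the sample average by over 3 SD, cut at about -0.22 in these data, passing the limit was not always enough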;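 note: slope of raw intensity against log time taken from 70 to 1610 s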); details: recombinant KvBeta, 4-cyanobenzaldehyde reduction, at 10 µM, stronger effect = higher value
[7] = molecular target: Voltage-gated potassium channel subunit beta-2 (Rattus norvegicus) (UniProt P62483); assay: enhancers of rat Kvbeta2 NADPH turnover – biochemical, NADPH fluorescence, primary screen (AID 623;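 active = NADPH fluorescence slope more negative than the mean of all samples by about 3 SD, 99.7% confidence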;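 note: fluorescence intensity change per second fitted from 20 to 320 s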); details: Recombinant KvBeta, NADPH fluorescence decrease slope, 10 min; at 10 µM; stronger effect = lower value
[8] = molecular target: Alpha-2C adrenergic receptor (Homo sapiens) (UniProt P18825); assay: compounds altering alpha2C-coupled GIRK flux – cell-based, HEK293 alpha2C/GIRK1/2, thallium flux, primary screen (AID 624;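 active = fluorescence slope after compound addition differing from the mean of all screened samples at 99.7% confidence, in either direction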;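 note: slope of fluorescence ratio to pre-addition baseline per second over 15 to 24 s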); details: thallium flux BTC fluorescence, at 10 µM, actives lie on both sides
[9] = loss of swimming-algae plug formation – whole organism, Chlamydomonas reinhardtii, WT vs cilia-less mutant, absorbance, 96-well, primary screen (AID 463189); details: Chlamydomonas reinhardtii gravitaxis, OD600 absorbance, 2 days; at 10 µM; stronger effect = higher value;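 note: 0% = wild type cc124 cells in DMSO and 100% = ciliumless bld1 mutant cells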
[10] = blockers of RIG-like receptor reporter activation – cell-based, Sendai virus stimulus, luciferase, 10K MLSCN set, TLR/RLR signaling modifier project, primary screen (AID 602276;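 active = inhibition at or above 50% at 10 µM; inactive = inhibition below 50%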;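 note: firefly luciferase from ISG56 promoter only with Renilla not read in this screen; 0% = Sendai virus plus DMSO and 100% = medium plus DMSO without virus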); details: HEK293 RL24 IRF3 luciferase reporter, at 10 µM, stronger effect = higher value
[11] = TLR3 IRF3 reporter activation blockers – cell-based, poly I:C stimulus, luciferase, 10K MLSCN set, primary screen (AID 602277;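 active = inhibition of the reporter signal at or above 50%; inactive = inhibition below 50%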); details: HEK293-TLR3 RL24 IRF3 luciferase reporter, at 10 µM, stronger effect = higher value
[12] = molecular target: Muscarinic acetylcholine receptor M4 (Homo sapiens) (UniProt P08173); assay: M4-linked GIRK flux change, two-sided – cell-based, HEK293 M4/GIRK, thallium flux, BTC-AM, M4 allosteric agonist project, primary screen (AID 625;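 active = fluorescence slope after compound addition differing from the mean of all tested samples at 99.7% confidence, mostly higher but some lower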;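 note: thallium influx through GIRK channels coupled to M4 in HEK293 cells with BTC-AM dye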); details: at 10 µM, actives lie on both sides
[13] = inhibitors of larval lipid processing in zebrafish, primary screen, whole organism, PED6 fluorescence, gall bladder and intestine (AID 686;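 active = a full or partial loss of lipid-probe fluorescence in the fish gall bladder, intestine or both, judged by eye; inactive = no fluorescence loss, or compound toxic to the fish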;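 note: larvae 5 to 7 days old with five fish per well; signal comes from phospholipase A2 cleavage of quenched PED6 carried via bile; overnight exposure to compound and PED6 before scoring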); details: Zebrafish larvae PED6 lipid processing, fluorescence scoring; screened at 20 µM (by protocol)
[14] = measured here: cell density z-score
[15] = measured here: nuclear c-Myc green intensity z-score
[16] = measured here: nuclear pErk red intensity z-score, stronger effect = higher value

Sequence of Dual specificity protein phosphatase 6 (Homo sapiens) (Q16828 whole entry, looked up): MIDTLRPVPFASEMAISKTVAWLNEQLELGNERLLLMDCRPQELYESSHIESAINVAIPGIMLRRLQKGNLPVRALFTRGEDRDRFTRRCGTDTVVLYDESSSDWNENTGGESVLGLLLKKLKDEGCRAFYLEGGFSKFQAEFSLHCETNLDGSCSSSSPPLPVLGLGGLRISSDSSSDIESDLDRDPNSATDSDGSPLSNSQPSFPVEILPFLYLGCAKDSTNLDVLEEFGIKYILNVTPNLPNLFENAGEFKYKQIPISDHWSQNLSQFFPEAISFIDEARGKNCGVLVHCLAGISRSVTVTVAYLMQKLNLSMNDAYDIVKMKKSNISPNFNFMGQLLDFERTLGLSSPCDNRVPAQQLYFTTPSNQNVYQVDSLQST
Sequence of Alpha-2C adrenergic receptor (Homo sapiens) (P18825 whole entry, looked up): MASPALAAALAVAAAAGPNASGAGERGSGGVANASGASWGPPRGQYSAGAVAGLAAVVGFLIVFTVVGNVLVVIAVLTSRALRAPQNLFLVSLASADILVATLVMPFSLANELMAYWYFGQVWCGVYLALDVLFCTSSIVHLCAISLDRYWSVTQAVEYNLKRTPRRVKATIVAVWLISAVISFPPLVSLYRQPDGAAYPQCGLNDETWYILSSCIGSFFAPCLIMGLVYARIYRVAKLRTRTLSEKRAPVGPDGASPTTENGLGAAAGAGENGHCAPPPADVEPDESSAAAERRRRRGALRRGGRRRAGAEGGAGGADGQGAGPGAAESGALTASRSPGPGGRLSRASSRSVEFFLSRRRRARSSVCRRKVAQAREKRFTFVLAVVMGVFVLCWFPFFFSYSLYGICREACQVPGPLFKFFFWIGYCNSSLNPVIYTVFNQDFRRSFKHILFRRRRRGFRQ
Sequence of Voltage-gated potassium channel subunit beta-2 (Rattus norvegicus) (P62483 whole entry, looked up): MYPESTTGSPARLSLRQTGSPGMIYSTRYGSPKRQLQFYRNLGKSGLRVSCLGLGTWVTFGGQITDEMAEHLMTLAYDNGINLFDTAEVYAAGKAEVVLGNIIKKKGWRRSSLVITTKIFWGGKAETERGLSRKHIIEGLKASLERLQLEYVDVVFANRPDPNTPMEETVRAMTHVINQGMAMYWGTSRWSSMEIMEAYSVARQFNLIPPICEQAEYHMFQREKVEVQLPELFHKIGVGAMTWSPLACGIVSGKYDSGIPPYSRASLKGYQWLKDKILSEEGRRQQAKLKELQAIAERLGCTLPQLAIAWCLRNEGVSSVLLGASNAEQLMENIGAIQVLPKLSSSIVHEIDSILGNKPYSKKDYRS
Sequence of Muscarinic acetylcholine receptor M4 (Homo sapiens) (P08173 whole entry, looked up): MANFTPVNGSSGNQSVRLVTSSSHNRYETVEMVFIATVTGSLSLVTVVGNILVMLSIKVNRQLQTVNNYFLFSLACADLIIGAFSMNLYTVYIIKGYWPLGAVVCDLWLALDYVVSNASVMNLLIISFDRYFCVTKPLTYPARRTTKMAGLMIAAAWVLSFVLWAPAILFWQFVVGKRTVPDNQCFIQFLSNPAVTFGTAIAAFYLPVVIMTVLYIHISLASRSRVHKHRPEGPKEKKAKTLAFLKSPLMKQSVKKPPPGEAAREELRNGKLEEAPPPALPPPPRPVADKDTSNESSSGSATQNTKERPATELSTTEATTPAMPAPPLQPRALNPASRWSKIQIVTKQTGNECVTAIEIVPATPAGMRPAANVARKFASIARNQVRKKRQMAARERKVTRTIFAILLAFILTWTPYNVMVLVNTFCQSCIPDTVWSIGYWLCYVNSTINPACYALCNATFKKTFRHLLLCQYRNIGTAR

SMILES	cell count [1]	inhibition [1]	inhibition of aggregation [2]	nuclei count [2]	inhibition [3]	nuclei count [3]	z-score [4, 14]	z-score [4, 15]	z-score [4, 16]	inhibition [5]	fluorescence slope [6]	NADPH fluorescence slope [7]	slope [8]	inhibition [9]	inhibition [10]	inhibition [11]	fluorescence slope [12]	outcome [13]
c1ccc(-c2nnc(OCCN3CCOCC3)c3ccccc23)cc1	493	-3.3% (inactive)	18.6% (inactive)	114%	-85.3% (inactive)	126%	0.666	0.289	1.89	-5.26% (inactive)	-0.415 (inactive)	-0.000176 (inactive)	0.00622 (inactive)	-11.2% (inactive)	15.1% (inactive)	20.9% (inactive)	–	–
CC(=O)C1=C(NC(=O)c2ccccc2F)C[C@@H]2[C@H]1C2(C)C	511	0.8% (inactive)	-2.1% (inactive)	99.3%	-94.2% (inactive)	126%	0.289	-1.02	0.959	11.9% (inactive)	-0.395 (inactive)	-7.2e-05 (inactive)	0.00586 (inactive)	13.1% (inactive)	-7.48% (inactive)	-10.2% (inactive)	0.00577 (inactive)	inactive
C[C@@H]1CCC[C@H](C)N1NC(=O)c1ccc(Cl)c(S(N)(=O)=O)c1	625	7.2% (inactive)	0.7% (inactive)	108%	-55.3% (inactive)	111%	-0.0459	-0.463	-0.78	21.2% (inactive)	-0.465 (inactive)	-5.1e-05 (inactive)	0.00499 (inactive)	24.4% (inactive)	3.39% (inactive)	20% (inactive)	–	–
Cc1ccc(S(=O)(=O)NC(=O)NN2CCCCCC2)cc1	604	-5.1% (inactive)	0% (inactive)	99.6%	-81.9% (inactive)	122%	0.424	0.978	-1.05	21.2% (inactive)	-0.457 (inactive)	-5.8e-05 (inactive)	0.00471 (inactive)	6.39% (inactive) and 32.8% (inactive)	9.08% (inactive)	19.5% (inactive)	–	–
O=C(Nc1nccs1)NC(C(F)(F)F)C(F)(F)F	620	10.3% (inactive)	-10.4% (inactive)	101%	14.4% (inactive)	95.3%	0.47	-0.00766	-0.375	3.49% (inactive)	-0.522 (inactive)	-4.1e-05 (inactive)	0.00624 (inactive)	28.7% (inactive)	22.5% (inactive)	33.5% (inactive)	0.00652 (inactive)	inactive
CCOC(=O)C1=C(N)c2ccccc2CC1C(C)C (configuration not stated)	579	9% (inactive)	-22.6% (inactive)	108%	-86.6% (inactive)	124%	2.18	-1.31	-0.876	4.72% (inactive)	-0.46 (inactive)	-2.5e-05 (inactive)	0.00503 (inactive)	36% (inactive)	17.7% (inactive)	26.3% (inactive)	0.00588 (inactive)	inactive
N#Cc1nc(COc2ccc(Br)cc2)oc1N1CCCC1	482	-2.8% (inactive)	-13.8% (inactive)	111%	14.5% (inactive)	132%	-1.92	1.26	1.21	6.04% (inactive)	-0.434 (inactive)	-7e-05 (inactive)	0.00386 (inactive)	-0.7% (inactive)	12.8% (inactive)	1.37% (inactive)	0.00636 (inactive)	inactive
CC(C)C(=O)N1CCN(c2nc(-c3ccccc3)c3c(c2C#N)CCCC3)CC1	615	-2.8% (inactive)	0.5% (inactive)	89.1%	-17.1% (inactive)	122%	0.333	0.332	-0.342	-7.67% (inactive)	-0.377 (inactive)	-9.2e-05 (inactive)	0.0045 (inactive)	5.67% (inactive)	-7.38% (inactive)	17.9% (inactive)	0.00499 (inactive)	inactive
c1ccc2[nH]c(-c3cscn3)nc2c1	587	2.5% (inactive)	-29.1% (inactive)	99.7%	-51.2% (inactive)	111%	-1.12	-0.0303	-0.292	1.38% (inactive)	-0.491 (inactive)	-6.5e-05 (inactive)	0.00525 (inactive)	45% (inactive)	-40.2% (inactive)	-133% (inactive)	–	–
COc1cc2[nH]c3c(=O)n(CCN(C(C)C)C(C)C)cnc3c2cc1OC	531	-5.6% (inactive)	-4% (inactive)	102%	-26.1% (inactive)	150%	0.411	-1.49	0.261	3.97% (inactive)	-0.317 (inactive)	-1.9e-05 (inactive)	0.00406 (inactive)	5.81% (inactive)	10.1% (inactive)	33.2% (inactive)	0.00609 (inactive)	inactive
COCCNC(=O)c1c(N)n(/N=C/c2cccs2)c2nc3ccccc3nc12	516	7.2% (inactive)	-25.1% (inactive)	108%	-36.6% (inactive)	107%	0.126	0.305	-0.729	1.75% (inactive)	-0.287 (inactive)	-9.2e-05 (inactive)	0.00574 (inactive)	17.7% (inactive)	5.03% (inactive)	-26.9% (inactive)	–	–
COC(=O)CC1SC(=O)NC1=O (configuration not stated)	552	-6.8% (inactive)	26.4% (inactive)	110%	-98.9% (inactive)	124%	-1.23	-0.523	0.399	5.26% (inactive)	-0.414 (inactive)	-0.000171 (inactive)	0.00686 (inactive)	6.27% (inactive)	1.46% (inactive)	8.22% (inactive)	–	–
Cc1oc2nc(SCCCC(=O)NCCCO)nc(N)c2c1C	507	-4.5% (inactive)	21.9% (inactive)	90.5%	-109% (inactive)	116%	0.495	0.376	-1.33	3.56% (inactive)	-0.522 (inactive)	-1.7e-05 (inactive)	0.00668 (inactive)	0.255% (inactive)	12.9% (inactive)	12.8% (inactive)	–	–
Cc1c(C)c2cc(Cl)c(O)c(CN3CCCCC3)c2oc1=O	393	1.3% (inactive)	-11.8% (inactive)	100%	-14.6% (inactive)	124%	0.378	-1.22	-0.936	5.26% (inactive)	-0.198 (inactive)	-2.2e-05 (inactive)	0.00419 (inactive)	20.3% (inactive)	4.19% (inactive)	6.59% (inactive)	–	–
Cc1cc(C)c2c(N)c(C(=O)c3ccccc3)oc2n1	544	-4.5% (inactive)	6.6% (inactive)	96.6%	-33.5% (inactive)	134%	-0.541	1.87	0.479	-3.95% (inactive)	-0.437 (inactive)	-2.9e-05 (inactive)	0.00545 (inactive)	14.6% (inactive)	-2.38% (inactive)	-28.6% (inactive)	0.00618 (inactive)	inactive
Cc1nnc(SCC(=O)N2CCC(C(N)=O)CC2)s1	423	-2.2% (inactive)	-4.3% (inactive)	87.6%	-80.5% (inactive)	137%	-1.3	-0.207	-0.854	-3.95% (inactive)	-0.418 (inactive)	-3.7e-05 (inactive)	0.00689 (inactive)	29.5% (inactive)	7.88% (inactive)	7.15% (inactive)	0.00524 (inactive)	inactive
CC1(C2(O)CC(c3ccccc3)ON2)CCCCC1 (configuration not stated)	623	1.7% (inactive)	41.9% (inactive)	65.3%	-10.4% (inactive)	105%	-1.89	-1.27	0.343	-6.06% (inactive)	-0.516 (inactive)	-7.6e-05 (inactive)	0.0054 (inactive)	9.38% (inactive)	2.61% (inactive)	4.59% (inactive)	0.00556 (inactive)	inactive
O=C(CCN1C(=O)c2ccccc2C1=O)OCN1C(=O)c2ccccc2C1=O	490	2.7% (inactive)	10% (inactive)	95.1%	-112% (inactive)	151%	0.766	-1.53	-0.92	29.7% (inactive)	-0.336 (inactive)	4.5e-07 (inactive)	0.00721 (inactive)	1.44% (inactive)	-10.1% (inactive)	-11.6% (inactive)	0.00607 (inactive)	inactive
CCc1cc(=O)oc2c(CN3CCN(C)CC3)c(O)c(Cl)cc12	430	3.2% (inactive)	27.8% (inactive)	85.9%	-40.7% (inactive)	101%	1.84	0.822	-1.78	26.3% (inactive)	-0.266 (inactive)	-4.4e-05 (inactive)	0.00532 (inactive)	13.3% (inactive)	16.8% (inactive)	22.6% (inactive)	–	–
COc1ccc(CNc2oc(COc3ccccc3Cl)nc2C#N)cc1	436	-2.2% (inactive)	21.3% (inactive)	81.6%	-70.3% (inactive)	126%	-0.4	0.197	-0.0244	3.5% (inactive)	-0.551 (inactive)	-9.3e-05 (inactive)	0.00797 (inactive)	31.6% (inactive)	7.08% (inactive)	6.46% (inactive)	0.0036 (inactive)	–
Cc1cc(=O)oc2c(CN3CCN(C)CC3)c(O)c(Cl)cc12	494	-13.9% (inactive)	0.1% (inactive)	101%	-17.2% (inactive)	105%	-0.81	-0.0591	-0.654	1.48% (inactive)	-0.0297 (active)	2e-05 (inactive)	0.00763 (inactive)	-9.73% (inactive)	14.9% (inactive)	17.6% (inactive)	–	–
